Source: PubChem BioAssay AID1839 (Johns Hopkins Ion Channel Center, 2009)
The campaign covered roughly 2,400 compounds. About 220 (9.2%) were called active. This is one part of a sample in which actives are shown more often than they occur. Values without a mark were called inactive.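 Rule for the calls: active = signal change above the mean of dofetilide-free buffer controls plus 3 SD, so a positive margin; inactive = the rest.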

experiment: thallium signal changes without hERG – cell-based, CHO-K1 parental line, FluxOR thallium flux, counter-screen for hERG block protection project, confirmation (AID 1839); conditions: CHO-K1 parental cells, FluxOR thallium flux fluorescence; at 10 µM;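 note: compounds applied alone with no dofetilide to cells lacking hERG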

Structure (SMILES) | signal change vs control minus 3*SD hit threshold (margin above threshold, higher = more increase)
CSc1nc(-c2ccccc2)[nH]c(=S)c1C(C)=O | 34.8% (active)
CSC(=S)N/N=C/c1ccccc1 | 18.1% (active)
Clc1ccc(Nc2nc3cccnc3s2)cc1 | -29.8%
C=CCn1c(=S)[nH]c2cc(-c3ccccc3)sc2c1=O | -25.2%
O=C(NC(=S)Nc1nc2ccccc2s1)c1cccs1 | -8.5%
CSc1nc2c(c(=O)[nH]1)C(c1ccc(Br)cc1)CC(=O)N2 (configuration not stated) | -22.1%
C=CCN(CC=C)C(=S)NC(=O)c1ccc(-c2ccccc2)cc1 | -9.3%
Cc1ccc(C)n1-n1c(C)nc2scc(-c3ccccc3)c2c1=O | -33.2%
COc1ccc(NC(=O)C(=O)NNC(=O)C(C)Oc2ccc(Cl)cc2Cl)cc1 (configuration not stated) | -10.9%
O=C1Nc2ccc(Br)cc2C1Cc1ccccc1F (configuration not stated) | -42.3%
COc1ccc(S(=O)(=O)N2CCN(C(=O)CNC(=O)c3ccc4c(c3)OCO4)CC2)cc1 | -26.4%
CC(NC(=O)c1ccc(Br)cc1)c1ccc2c(c1)CCCC2 (configuration not stated) | 2.4% (active)
CC(=O)c1n[nH]nc1NC(=O)c1ccccc1 | -17.2%
Cc1cc(-c2cccc(Br)c2)c(C#N)c(N)n1 | -34.5%
CC(CCc1ccccc1)NC(=S)NC(=O)c1ccco1 (configuration not stated) | 0%
C=CCN(CC=C)C(=S)NC(=O)c1ccc(OC)cc1 | -14.4%
CCCn1c(O)c(N=NC(=O)c2ccco2)c2ccccc21 | 29.8% (active)
Cc1ccccc1NC1=NC(=S)N(c2ccccc2)C12CCCCC2 | -2.6%
CC(C)(C)c1ccc(C(=O)NC(=S)N2CCCCCC2)cc1 | -12.4%
CCCCCOc1ccc(C2C(C(C)=O)=C(C)Nc3ncnn32)cc1OC (configuration not stated) | -35.5%
Cc1ccc(N=Cc2cc(Cl)cc(Cl)c2O)nc1 | -26.6%
COc1ccc(Cc2c(O)nc(SCC(C)C)[nH]c2=O)cc1 | -32.4%
CSc1nc(=S)cc(C)[nH]1 | -16.8%
CC(C1CC2CCC1C2)n1c(-c2cccs2)n[nH]c1=S (configuration not stated) | -18.6%
CCCc1cc(C(=O)NNC(=S)Nc2cccc(C)c2)cs1 | -32.4%
O=c1c(-c2ccccc2)[n+]([O-])c2ccccc2n1O | -26.3%

Structure (SMILES) | signal change vs control minus 3*SD hit threshold (margin above threshold, higher = more increase)
O=C(NNC(=S)NC(=O)c1sc2ccccc2c1Cl)c1ccc(Cl)cc1 | -22.6%
O=S(=O)(Nc1ccc(Cc2ccncc2)cc1)c1ccc(Cl)c(Cl)c1 | -33.7%
Cc1ccc(C)c(NC(=S)NNC(=O)c2csc3c2CCC(C)C3)c1 (configuration not stated) | -16.3%
CN(C(=O)c1ccc(Cl)c(S(=O)(=O)N2CCOCC2)c1)c1ccccc1C(=O)O | -13.3%
Cc1nn(C(=O)CNC(=O)c2ccccc2)c(C)c1C | -23.2%
CCC1(C)Cc2c(sc3nc(SC)[nH]c(=S)c23)CO1 (configuration not stated) | 48.8% (active)
Cc1ccc(S(=O)(=O)N(C)C)cc1NC(=S)NC(C)CCCC(C)C (configuration not stated) | -30.7%
COc1ccc(C(=O)CC(=O)C(=O)Nc2ccccc2C(F)(F)F)cc1 | -24.1%
CCn1c(SCC(=O)NC(=O)NCc2ccco2)nc2sc(C)c(C)c2c1=O | -17.8%
COc1cccc2sc(Nc3nnc(-c4cccs4)o3)nc12 | 14.3% (active)
O=C1NC(=O)C2(COC(c3cccc([N+](=O)[O-])c3)OC2)S1 (configuration not stated) | -28.4%
COc1ccc(CCn2c(S)nc3ccccc3c2=O)cc1 | -22.5%
Oc1c(Cl)cc(Cl)cc1Sc1cc(Cl)cc(Cl)c1O | 53.5% (active)
CCOC(=O)c1c(NS(C)(=O)=O)sc2c1CCC(C)C2 (configuration not stated) | -5.6%
COc1ccc(/C=N/NC(=O)C(=O)N2CCCC2)cc1 | -11.5%
Cc1ccc(-c2csc(=S)[nH]2)cc1 | 59.2% (active)
Fc1cccc(C2NN=C(c3ccccc3)S2)c1 (configuration not stated) | -15.8%
C=CCN(CC=C)C(=S)NC(=O)c1ccc(C)c(Br)c1 | 48.9% (active)
O=C1C(c2ccccc2)C(c2ccccc2)NC(c2ccccc2)C1c1ccccc1 (configuration not stated) | -27.2%
C=CCN(CC=C)C(=S)NC(=O)c1ccc(OC)c(Br)c1 | 4.6% (active)
COc1ccc(NC(=O)C(=O)NNC(=O)c2ccc(Cl)cc2Cl)cc1 | -20.1%
CCCCn1nc(NC(=O)COC)c2cc3ccc(C)cc3nc21 | -27.6%
S=c1[nH]c(-c2ccccc2)cs1 | 16.2% (active)
COC(=O)c1c(NS(=O)(=O)Cc2ccccc2)sc2c1CCCC2 | -1.7%
CCC1(C)Cc2c(sc3[nH]c(=S)n(Cc4ccccc4)c(=O)c23)CO1 (configuration not stated) | 10.6% (active)
O=C(O)CCCCn1c(SCc2ccccc2Cl)nc2ccsc2c1=O | -18.4%
